Test results from PubChem BioAssay (NCATS).
Results filed as inconclusive are left out. Active and inactive are the calls of the source. Calls follow the shape of the dose curve; as a rule, active = well fitted curve in the direction sought with a large enough effect; inconclusive = small, poorly fitted or top-dose-only effect, or another doubt; inactive = no such curve, though single readings can be large; an effect the other way counts as inactive or inconclusive. Where a SMILES comes first, the peptide text is derived from it. [ ]: non-standard residue; d: D form.

Key:
[1] = test system: CRL-7250; assay: Cytotoxic Profiling of Annotated Libraries Using Quantitative High-Throughput Screening (AID 1296008); details: Five cell lines viability, CellTiter-Glo ATP luminescence, 48-72 h; max response: active compounds read low; also: nearly all actives have a fitted effect of over 60% in size; as to max response: % is scaled to controls: 0 for no effect and ±100 for the full control effect
Method in brief: (§1)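 Cytotoxicity was measured as CellTiter-Glo ATP luminescence, read after 10 min at room temperature. Compound treatment of the cells lasted 48 or 72 hr at 37 degrees Celsius in a qHTS format.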

[2] = test system: HEK293; assay: as above; details: Five cell lines viability, CellTiter-Glo ATP luminescence, 48-72 h; max response: active compounds read low
Method in brief: as §1

[3] = test system: HaCat; assay: as above; details: Five cell lines viability, CellTiter-Glo ATP luminescence, 48-72 h; max response: active compounds read low
Method in brief: as §1

[4] = test system: KB-3-1; assay: as above; details: Five cell lines viability, CellTiter-Glo ATP luminescence, 48-72 h; max response: active compounds read low
Method in brief: as §1

[5] = test system: NIH3T3; assay: as above; details: Five cell lines viability, CellTiter-Glo ATP luminescence, 48-72 h; max response: active compounds read low
Method in brief: as §1

[6] = test system: HEK293T; assay: qHTS assay to identify novel small-molecules to repurpose for Merkel cell carcinoma treatment (AID 1296009); details: MCC and control cell lines, CellTiter-Glo viability, 72 h; series mostly up to 44.8 µM; also: nearly all actives have a fitted effect of over 60% in size
Method in brief: (§2)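 72 hr, 37 degree celsius; NPC 8-pt / MIPE 11-pt dose response; compound pinned in DMSO; CellTiter-Glo, 10 min RT, luminescence; normalized to no-cell and DMSO controls.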

[7] = test system: NIH3T3; assay: as above; details: MCC and control cell lines, CellTiter-Glo viability, 72 h; at 44.8 µM (top of the series) unless noted
Method in brief: as §2

[8] = test system: C33A; assay: Primary qHTS to identify gynecologic anti-cancer compounds using libraries of approved drugs and bioactive compounds (AID 1345084); details: Gynecologic cancer cell panel viability, ATPlite luminescence, 48 h; series mostly up to 57.5 µM; also: % is scaled to controls: 0 for no effect and ±100 for the full control effect; nearly all actives have a fitted effect of over 55% in size
Method in brief: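 In this quantitative HTS, cell killing is estimated from loss of ATP-dependent luciferase light. Cells see five compound concentrations over a 48 h exposure.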

N#CCc1ccc(O)cc1O[C@@H]1O[C@H](CO)[C@@H](O)[C@H](O)[C@H]1O
inactive: outcome [1] | outcome [2] | max response [3] -21.9% | max response [4] -0.902% | outcome [5] | Potency [6] | outcome [7] | Potency [8]

C[C@]12CCC(=O)C=C1[C@@H](O)C[C@@H]1[C@@H]2[C@@H](O)C[C@@]2(C)[C@H]1CC[C@]2(O)C(=O)CO
inactive: outcome [1] | outcome [2] | max response [3] 1.59% | max response [4] 8.45% | outcome [5] | Potency [6] | outcome [7] | Potency [8]

O=C(O)c1cnn(-c2nc3cc(OC(F)(F)F)c(Cl)cc3[nH]2)c1
inactive: max response [1] -25.2% | outcome [2] | max response [3] 3.71% | max response [4] 4.77% | outcome [5] | Potency [6] | outcome [7] | Potency [8]

CC(C)=CCCC1(C)Oc2cc3c(c4c2C2C(O4)C(C)(O)CCC21)CN(C(CCC(=O)O)C(=O)O)C3=O (configuration not stated)
inactive: outcome [1] | outcome [2] | max response [3] -6.38% | outcome [4] | outcome [5] | Potency [6] | outcome [7] inactive [at 17.4 µM] | Potency [8]

C=CC(C)(O)CC/C=C(\C)C(=O)OCC1OC(OC2CCC3(C)C(CCC4(C)C3CC=C3C5CC(C)(C)C(O)CC5(C(=O)O)CCC34C)C2(C)C)C(O)C(OC2OC(CO)C(O)C(OC3OC(CO)C(O)C(OC4OC(COC5OC(CO)C(O)C(O)C5O)C(O)C(O)C4O)C3O)C2O)C1O (configuration not stated)
inactive: max response [1] -1.92% | outcome [2] | max response [3] 2.14% | outcome [4] | outcome [5] | outcome [6] inactive [at 9.27 µM] | outcome [7] inactive [at 9.27 µM] | activity change, negative = cytotoxicity [8] 4.36% [at 6.55 µM]

CNC(=O)c1ccc2cc([C@@]3(O)CCn4cncc43)ccc2c1
inactive: outcome [1] | outcome [2] | max response [3] 4.91% | outcome [4] | outcome [5] | Potency [6] | outcome [7] | Potency [8]

CC1CCCC2OC2C(=O)c2c(O)cc(O)cc2CC(=O)O1 (configuration not stated)
inactive: max response [1] -0.57% | outcome [2] | max response [3] -2.51% | max response [4] 3.41% | outcome [5] | Potency [6] | outcome [7] | Potency [8]

CC(C)(O)C1CC=C(C(=O)OCC2OC(Oc3c(O)cc(C(=O)O)cc3O)C(O)C(O)C2O)CC1 (configuration not stated)
inactive: max response [1] -4.71% | outcome [2] | max response [3] -2.95% | outcome [4] | outcome [5] | Potency [6] | outcome [7] inactive [at 17.4 µM] | Potency [8]

CC1CCC2(C(=O)OC3OC(COC4OC(CO)C(O)C(O)C4O)C(O)C(O)C3O)CCC3(C)C(=CCC4C5(C)CCC(O)C(C)(C(=O)O)C5CCC43C)C2C1(C)O (configuration not stated)
inactive: outcome [1] | outcome [2] | max response [3] -9.13% | max response [4] 0.532% | outcome [5] | outcome [6] inactive [at 9.27 µM] | outcome [7] inactive [at 9.27 µM] | activity change, negative = cytotoxicity [8] -3.16% [at 11.6 µM]

CC(=O)N[C@H](Cc1ccc(O)cc1)C(=O)N[C@H](CCCN=C(N)N)C(=O)N[C@H](Cc1ccccc1)C(N)=O (Ac-[dY]-[dR]-[dF]-NH2)
inactive: max response [1] -2.02% | outcome [2] | max response [3] -6.09% | outcome [4] | outcome [5] | Potency [6] | outcome [7] | Potency [8]

CC(C(=O)O)C1CCC2(C)C3C(=O)C=C4C(CCC(=O)C4(C)C)C3(C)CCC12C (configuration not stated)
inactive: max response [1] 0.281% | outcome [2] | max response [3] -2.22% | outcome [4] | outcome [5] | Potency [6] | outcome [7] inactive [at 17.4 µM] | Potency [8]

CC1CCC2C(C)(C)C(O)CCC2(C)C12Cc1c(O)cc3c(c1O2)CN=C3N (configuration not stated)
inactive: max response [1] -3.95% | outcome [2] | max response [3] 3.03% | max response [4] 2.69% | outcome [5] | Potency [6] | outcome [7] | Potency [8]

CC1=CCC2C(C)(CO)CCCC2(CO)C1CO (configuration not stated)
inactive: outcome [1] | outcome [2] | max response [3] -5.9% | outcome [4] | outcome [5] | Potency [6] | outcome [7] | Potency [8]

O=C(/C=C/c1ccccc1)OCC1=CC[C@@H]2C(C(=O)O)=CO[C@@H](O[C@@H]3O[C@H](CO)[C@@H](O)[C@H](O)[C@H]3O)[C@H]12
inactive: outcome [1] | outcome [2] | max response [3] 0.992% | outcome [4] | outcome [5] | Potency [6] | outcome [7] inactive [at 17.4 µM] | Potency [8]
